# Results: ChEMBL document CHEMBL5606458, “ASAP - ZIKV NS2B-NS3 protease fluorescence single point” (2024)
# Screen size: about 2,700 compounds; about 160 (5.9%) showed an effect of 50% or more. The entries come from a sample that favours strong results as a whole.
# Molecular target: Nonstructural protein 3 (Zika virus) (UniProt A0A024AXB9)
# Sequence (A0A024AXB9 as listed by the source): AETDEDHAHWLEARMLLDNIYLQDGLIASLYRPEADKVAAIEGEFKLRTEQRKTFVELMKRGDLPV
structure (smiles),measurement,setting,value
N=C(N)NCCC[C@H](NC(=O)c1nccs1)C(=O)N[C@@H](CCCCN)C(=O)N[C@@H](C(N)=O)c1ccc(OCc2ccc(C(F)(F)F)cc2)cc1,inhibition,"PRVABC59, Concentration 15.0 uM, Number of replicates 1.0",91.8%
same,inhibition,"PRVABC59, Concentration 49.5 uM, Number of replicates 2.0, Standard deviation 0.021859715861266255 %",94.6%
same,inhibition,"PRVABC59, Concentration 49.5 uM, Number of replicates 2.0, Standard deviation 0.024233426369399808 %",96.9%
same,inhibition,"PRVABC59, Concentration 49.5 uM, Number of replicates 2.0, Standard deviation 0.10948739718766008 %",93.8%
same,inhibition,"PRVABC59, Concentration 49.5 uM, Number of replicates 2.0, Standard deviation 0.1218738502028297 %",97.5%
same,inhibition,"PRVABC59, Concentration 49.5 uM, Number of replicates 2.0, Standard deviation 0.12395624169405596 %",92.6%
same,inhibition,"PRVABC59, Concentration 49.5 uM, Number of replicates 2.0, Standard deviation 0.12648640130386196 %",91.3%
same,inhibition,"PRVABC59, Concentration 49.5 uM, Number of replicates 2.0, Standard deviation 0.127991549557883 %",97.2%
same,inhibition,"PRVABC59, Concentration 49.5 uM, Number of replicates 2.0, Standard deviation 0.13878114277667186 %",95.3%
same,inhibition,"PRVABC59, Concentration 49.5 uM, Number of replicates 2.0, Standard deviation 0.18792773988825517 %",89.4%
same,inhibition,"PRVABC59, Concentration 49.5 uM, Number of replicates 2.0, Standard deviation 0.2282484497468692 %",91.2%
same,inhibition,"PRVABC59, Concentration 49.5 uM, Number of replicates 2.0, Standard deviation 0.23805618998274827 %",97%
same,inhibition,"PRVABC59, Concentration 49.5 uM, Number of replicates 2.0, Standard deviation 0.25515230043791925 %",95.5%
same,inhibition,"PRVABC59, Concentration 49.5 uM, Number of replicates 2.0, Standard deviation 0.3144519047683829 %",85.9%
same,inhibition,"PRVABC59, Concentration 49.5 uM, Number of replicates 2.0, Standard deviation 0.8044343068166325 %",87.1%
same,inhibition,"PRVABC59, Concentration 49.5 uM, Number of replicates 2.0, Standard deviation 1.112040214687694 %",90.3%
same,inhibition,"PRVABC59, Concentration 49.5 uM, Number of replicates 2.0, Standard deviation 1.1256998397026805 %",90.4%
same,inhibition,"PRVABC59, Concentration 49.5 uM, Number of replicates 2.0, Standard deviation 1.7230548786677078 %",84.5%
same,inhibition,"PRVABC59, Concentration 49.5 uM, Number of replicates 2.0, Standard deviation 1.876040520916915 %",90.3%
same,inhibition,"PRVABC59, Concentration 49.8 uM, Number of replicates 2.0, Standard deviation 1.8581405857669444 %",97.9%
same,inhibition,"PRVABC59, Concentration 49.95 uM, Number of replicates 2.0, Standard deviation 2.309253478244507 %",87.4%
same,inhibition,"PRVABC59, Concentration 50.0 uM, Number of replicates 2.0, Standard deviation 0.36743959706585505 %",88.7%
same,inhibition,"PRVABC59, Concentration 99.01 uM, Number of replicates 2.0, Standard deviation 0.0 %",93.4%
same,inhibition,"PRVABC59, Concentration 99.01 uM, Number of replicates 2.0, Standard deviation 0.012046580828777775 %",94.9%
same,inhibition,"PRVABC59, Concentration 99.01 uM, Number of replicates 2.0, Standard deviation 0.02911571730090177 %",93.7%
same,inhibition,"PRVABC59, Concentration 99.01 uM, Number of replicates 2.0, Standard deviation 0.06378807510947981 %",97.6%
same,inhibition,"PRVABC59, Concentration 99.01 uM, Number of replicates 2.0, Standard deviation 0.067278508515758 %",98.8%
same,inhibition,"PRVABC59, Concentration 99.01 uM, Number of replicates 2.0, Standard deviation 0.0706826251762859 %",98.7%
same,inhibition,"PRVABC59, Concentration 99.01 uM, Number of replicates 2.0, Standard deviation 0.071545792633789 %",97.3%
same,inhibition,"PRVABC59, Concentration 99.01 uM, Number of replicates 2.0, Standard deviation 0.07721572387026257 %",95.8%
same,inhibition,"PRVABC59, Concentration 99.01 uM, Number of replicates 2.0, Standard deviation 0.10372575440882682 %",99%
same,inhibition,"PRVABC59, Concentration 99.01 uM, Number of replicates 2.0, Standard deviation 0.10948739718766008 %",97%
same,inhibition,"PRVABC59, Concentration 99.01 uM, Number of replicates 2.0, Standard deviation 0.11599352189858977 %",97.7%
same,inhibition,"PRVABC59, Concentration 99.01 uM, Number of replicates 2.0, Standard deviation 0.1471970254873272 %",98.8%
same,inhibition,"PRVABC59, Concentration 99.01 uM, Number of replicates 2.0, Standard deviation 0.27009049224933246 %",94.8%
same,inhibition,"PRVABC59, Concentration 99.01 uM, Number of replicates 2.0, Standard deviation 0.8601032130289737 %",94.3%
same,inhibition,"PRVABC59, Concentration 99.01 uM, Number of replicates 2.0, Standard deviation 0.9406367368140138 %",94.2%
same,inhibition,"PRVABC59, Concentration 99.01 uM, Number of replicates 2.0, Standard deviation 1.3348561042489029 %",88.7%
same,inhibition,"PRVABC59, Concentration 99.01 uM, Number of replicates 2.0, Standard deviation 1.4059433391708933 %",94.2%
same,inhibition,"PRVABC59, Concentration 99.01 uM, Number of replicates 2.0, Standard deviation 1.7588979073405244 %",89.5%
same,inhibition,"PRVABC59, Concentration 99.5 uM, Number of replicates 2.0, Standard deviation 0.12741970111728718 %",93.3%
same,inhibition,"PRVABC59, Concentration 99.5 uM, Number of replicates 2.0, Standard deviation 0.16892187143335857 %",101%
same,inhibition,"PRVABC59, Concentration 99.9 uM, Number of replicates 2.0, Standard deviation 1.5690280406728871 %",94.6%
same,inhibition,"PRVABC59, Concentration 100.0 uM, Number of replicates 2.0, Standard deviation 4.458993610342439 %",98%
same,inhibition,"PRVABC59, Concentration 198.0 uM, Number of replicates 2.0, Standard deviation 0.0026488451352126683 %",96.7%
same,inhibition,"PRVABC59, Concentration 198.0 uM, Number of replicates 2.0, Standard deviation 0.013907785659018856 %",98.8%
same,inhibition,"PRVABC59, Concentration 198.0 uM, Number of replicates 2.0, Standard deviation 0.021082865149513456 %",97.6%
same,inhibition,"PRVABC59, Concentration 198.0 uM, Number of replicates 2.0, Standard deviation 0.03251443916482027 %",97.8%
same,inhibition,"PRVABC59, Concentration 198.0 uM, Number of replicates 2.0, Standard deviation 0.03514709991020475 %",97.2%
same,inhibition,"PRVABC59, Concentration 198.0 uM, Number of replicates 2.0, Standard deviation 0.0599254007371534 %",99.1%
same,inhibition,"PRVABC59, Concentration 198.0 uM, Number of replicates 2.0, Standard deviation 0.06866497124437239 %",99.6%
same,inhibition,"PRVABC59, Concentration 198.0 uM, Number of replicates 2.0, Standard deviation 0.07418384817578288 %",97.3%
same,inhibition,"PRVABC59, Concentration 198.0 uM, Number of replicates 2.0, Standard deviation 0.0745722735316593 %",98.9%
same,inhibition,"PRVABC59, Concentration 198.0 uM, Number of replicates 2.0, Standard deviation 0.07483122376891023 %",96.4%
same,inhibition,"PRVABC59, Concentration 198.0 uM, Number of replicates 2.0, Standard deviation 0.07712401232790286 %",99.5%
same,inhibition,"PRVABC59, Concentration 198.0 uM, Number of replicates 2.0, Standard deviation 0.08816716098733327 %",99.7%
same,inhibition,"PRVABC59, Concentration 198.0 uM, Number of replicates 2.0, Standard deviation 0.09263944737652126 %",98.7%
same,inhibition,"PRVABC59, Concentration 198.0 uM, Number of replicates 2.0, Standard deviation 0.09449525741015294 %",99.7%
same,inhibition,"PRVABC59, Concentration 198.0 uM, Number of replicates 2.0, Standard deviation 0.3759148225392137 %",97%
same,inhibition,"PRVABC59, Concentration 198.0 uM, Number of replicates 2.0, Standard deviation 0.4983928899622956 %",97.6%
same,inhibition,"PRVABC59, Concentration 198.0 uM, Number of replicates 2.0, Standard deviation 0.5225777631622108 %",97.2%
same,inhibition,"PRVABC59, Concentration 198.0 uM, Number of replicates 2.0, Standard deviation 0.6944775623239552 %",94.7%
same,inhibition,"PRVABC59, Concentration 198.0 uM, Number of replicates 2.0, Standard deviation 1.5146538856468006 %",93.1%
same,inhibition,"PRVABC59, Concentration 200.0 uM, Number of replicates 1.0",97.4%
